Experimental data reported in PubChem BioAssay (NCATS).
Where “and” joins values, the source holds several entries; their conditions need not be identical. Equal values may be shown once. Records with an inconclusive call do not appear. A call without a number means that no potency is given here. Calls of active or inactive are those of the source. The call rests on the fitted dose curve; in most records, active means well fitted inhibition curve with a large enough effect; inconclusive means small, poorly fitted or top-dose-only effect; inactive means flat fitted curve, though single readings scatter.

test system: CP203; assay: qHTS profiling for inhibitors of Plasmodium falciparum proliferation (AID 504749); further: nearly all actives have a fitted effect of over 60% in size; details: P. falciparum in erythrocytes, SYBR Green DNA, 72 h; series mostly up to 28.7 µM
Source text: NIH National Institute of Allergy and Infectious Diseases [NIAID] NIH Chemical Genomics Center [NCGC] MLPCN Grant: None Assay Provider: Xinzhuan Su, NIAID NCGC Assay Overview: Plasmodium falciparum is a virulent malarial parasite that kills 1-2 million people worldwide each year. Transmitted by mosquitoes, the sporozoite form of the parasite enters the blood stream to infect hepatocytes, where they become merozoites that infect red blood cells (erythrocytes). Within erythrocytes, merozoites begin a […] cycle of growth and division, after which the parasite is released to infect new red blood cells. Gametocytes, which form within erythrocytes as well, circulate in the bloodstream and are ingested by the mosquito, thereby completing the life cycle. To profile malarial isolates for differential chemical responses and to identify inhibitors of malarial growth, an assay that measures P. falciparum growth and replication within erythrocytes was employed. This assay uses a DNA binding fluorescent dye (SYBR Green) to detect parasite DNA following cell lysis. Because mature erythrocytes lack DNA, only Plasmodium-derived DNA is detected.
NCGC Assay Protocol Summary: The SYBR Green viability assay was adapted from a method described previously (Plouffe et al., 2008). For screening 3 ul culture medium was dispensed into 1536 well black clear bottom plates (Aurora Biotechnologies) using a Multidrop Combi (Thermo Fisher Scientific Inc.), 23 nL compounds in DMSO were added by a pin tool (Kalypsys), and 5 ul of erythrocytes infected with P. falciparum (0.3% parasitemia, 2.5% hematocrit final concentration) were added. The plates were incubated at 37 C in a humidified incubator in 5% CO2 for 72 h, and 2 ul lysis buffer (20 mM Tris HCl, 10 mM EDTA, 0.16% saponin, 1.6% triton X, 10X SYBR Green I supplied as 10,000X […] by Invitrogen) was added to each well. The plates were mixed for 25 sec with gentle shaking and incubated overnight at room temperature in the dark. The following morning, fluorescence intensity at 485(14) nm excitation and 535(25) nm emission wavelengths was measured on an EnVision (Perkin Elmer) plate reader. Plate reads were normalized relative to the control inhibitor (0.29 uM artemisinin) and vehicle (DMSO) wells present on each plate and then corrected by an algorithm using vehicle-only control plates at the beginning and end of the compound plate stack.
Potency means the concentration at half of the fitted maximal effect.

Row | SMILES | Potency
1 | CCNc1nc(Cl)nc(NCC)n1 | inactive
2 | CCC(=O)O[C@H]1CC[C@H]2[C@@H]3CCC4=CC(=O)CC[C@]4(C)[C@H]3CC[C@]12C | inactive
3 | CCOC(=O)NC(O)C(Cl)(Cl)Cl (stereo not given) | inactive
4 | COP(=O)(OC)C(O)C(Cl)(Cl)Cl (stereo not given) | inactive
5 | CCC1(CC)C(=O)NC(=O)NC1=O | inactive
6 | CC[C@]1(O)CC[C@H]2[C@@H]3CCC4=CCCC[C@@H]4[C@H]3CC[C@@]21C | inactive
7 | C[N+](C)(C)CCOC(=O)C(O)(c1ccccc1)c1ccccc1 | inactive
8 | COP(=O)(OC)OC=C(Cl)Cl | inactive
9 | NCc1cccnc1 | inactive
10 | CC(C)(C)OC(=O)c1ncn2c1[C@@H]1CCCN1C(=O)c1c(Br)cccc1-2 | inactive
11 | CCS(=O)(=O)C(C)(C)S(=O)(=O)CC | inactive
12 | ClC1=C(Cl)C2(Cl)C(CBr)CC1(Cl)C2(Cl)Cl (stereo not given) | inactive
13 | CC(C)(O)C(Cl)(Cl)Cl | 10.7 µM (active)
14 | CC(C)NCC(O)c1ccc(N)c(C#N)c1 (stereo not given) | inactive
15 | CC(C)C(Br)C(=O)NC(N)=O (stereo not given) | inactive
16 | C[N+]1(CCC(C(N)=O)(c2ccccc2)c2ccccc2)CCCCC1 | inactive
17 | C[C@]12CC[C@H]3[C@@H](CC=C4C[C@@H](O)CC[C@@]43C)[C@@H]1CC[C@@H]2O | inactive
18 | COCC(=O)N(c1c(C)cccc1C)C(C)C(=O)OC (stereo not given) | inactive
19 | CC[n+]1c(-c2ccccc2)c2cc(N)ccc2c2ccc(N)cc21 | 213 nM (active) and 675 nM (active)
20 | Oc1c(Br)cc(Br)cc1Br | inactive

Row | SMILES | Potency
21 | Clc1ccc(CO/N=C(\Cn2ccnc2)c2ccc(Cl)cc2Cl)c(Cl)c1 | 5.36 µM (active)
22 | C[C@]12Cc3nonc3C[C@@H]1CC[C@@H]1[C@@H]2CC[C@@]2(C)[C@H]1CC[C@]2(C)O | inactive
23 | CN1C(=O)CN=C(c2ccccc2)c2cc([N+](=O)[O-])ccc21 | inactive
24 | COC(=O)C1=CCCN(C)C1 | inactive
25 | Cc1ncc2n1-c1ccc(Cl)cc1C(c1ccccc1F)=NC2 | inactive
26 | Cc1ccc(N=CN(C)C=Nc2ccc(C)cc2C)c(C)c1 | inactive
27 | CN1C[C@@H](NS(=O)(=O)N(C)C)C[C@@H]2c3cccc4c3c(cn4C)C[C@H]21 | inactive
28 | O=C(NC(=O)c1c(F)cccc1F)Nc1cc(Cl)c(OC(F)(F)C(F)C(F)(F)F)cc1Cl (stereo not given) | inactive
29 | Cc1c(Cl)c(=O)oc2cc(OP(=O)(OCCCl)OCCCl)ccc12 | 8.49 µM (active)
30 | CN(C)C(=S)SSC(=S)N(C)C | 4.78 µM (active)
31 | CNC(=O)NC(O)C(Cl)(Cl)Cl (stereo not given) | inactive
32 | CCCCCCCCC(=O)NCc1ccc(O)c(OC)c1 | inactive
33 | COP(=S)(OC)Oc1ccc(Sc2ccc(OP(=S)(OC)OC)cc2)cc1 | inactive
34 | CCN(Cc1ccc(Cl)nc1)/C(=C/[N+](=O)[O-])NC | inactive
35 | OC(c1ccccc1)(c1ccccc1)C1CCNCC1 | inactive
36 | C=CCOC(Cn1ccnc1)c1ccc(Cl)cc1Cl (stereo not given) | 9.53 µM (active)
37 | O=C(CCCN1CCC(n2c(=O)[nH]c3ccccc32)CC1)c1ccc(F)cc1 | 4.55 µM (active)
38 | OC(O)C(Cl)(Cl)Cl | inactive
39 | O=c1n(Cl)c(=O)n(Cl)c(=O)n1Cl | inactive
40 | CCCCCCCCCCCC[N+](C)(C)CCOc1ccccc1 | 10.7 µM (active)
